As usually defined, the inhibition is the drop in the measured response relative to a control, in per cent.

The structures appear in SMILES notation. The whole screen tested about 5,600 compounds, of which about 4,100 (73%) were called active. Another 4% or so got no clear call; they are omitted. So high a share suggests a set chosen from earlier hits. Not all results are given here. Unmarked numbers belong to inactive results.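 Rule for the calls: active = mean replicate inhibition above about 95% and at least 55% of replicates individually reaching it (limit read from the data); inconclusive = only one of the two criteria is met; inactive = neither criterion is met.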

The results in this text go back to PubChem BioAssay AID651739 (Broad Institute, 2012).

The experiment in a line: blockers of Trypanosoma cruzi growth in host cells – cell-based, NIH3T3 host, beta-gal parasite, luminescence, cherry-pick, confirmation (AID 651739). Particulars: T. cruzi beta-gal in NIH3T3, GalScreen luminescence, 90 h; at 8.35 µM; active compounds read high.
Take `C[C@H](CO)N1C[C@H](C)[C@H](CN(C)S(=O)(=O)c2ccccc2)Oc2ncc(-c3cccc(C(F)(F)F)c3)cc2C1=O`: the inhibition is 108% (active).

As for `COc1cccc(S(=O)(=O)N2CCCCN3[C@H](CO)[C@H](c4ccc(-c5ccncc5)cc4)[C@H]3C2)c1`, the inhibition was 110% (active).

For `C[C@@H]1CN([C@H](C)CO)C(=O)Cc2cc(NC(=O)Cc3ccccc3)ccc2O[C@H]1CN(C)Cc1ccc(Oc2ccccc2)cc1`, the inhibition was 112% (active).

As for `C[C@H](CO)N1C[C@H](C)[C@@H](CN(C)S(=O)(=O)c2ccccc2)Oc2ncc(C#Cc3ccccc3F)cc2C1=O`, the inhibition was 111% (active).

Consider `O=C(c1cccc(F)c1)N1CCCCN2[C@H](CO)[C@H](c3ccc(-c4ccncc4)cc3)[C@H]2C1`, for which the inhibition is 95.2% (active).

Take `CC(C)(O)C#Cc1ccc([C@@H]2[C@H](CO)N3CCCCN(C(=O)c4cccc(F)c4)C[C@@H]23)cc1`: the inhibition is 76.7%. Turning to `O=C(c1ccc(F)cc1)N1CCCCN2[C@H](C1)[C@@H](c1ccc(C#CC3(O)CCCC3)cc1)[C@@H]2CO`, the inhibition is 45.9%.

`C[C@H]1CCCCO[C@@H](CN(C)C(=O)NC2CCCCC2)[C@@H](C)CN([C@@H](C)CO)C(=O)c2cc(NS(=O)(=O)c3ccc(Cl)cc3)ccc2O1`: the inhibition is 103% (active). Turning to `CCCC#Cc1ccc([C@H]2[C@H](CO)N3CCCCN(C(=O)c4ccc5c(c4)OCO5)C[C@@H]23)cc1`, the inhibition is 104% (active). As to `C[C@@H]1CN([C@H](C)CO)C(=O)c2cc(NS(=O)(=O)c3ccc(Cl)cc3)ccc2O[C@@H](C)CCCCO[C@H]1CN(C)Cc1ccccc1`, the inhibition was 97.6% (active).

On to `O=C(Nc1cccc(F)c1)N1CCCCN2[C@H](CO)[C@H](c3ccc(C#CC4CC4)cc3)[C@@H]2C1`, for which the inhibition was 109% (active). Regarding `C[C@@H]1CCCCO[C@@H](CN(C)Cc2ccc3c(c2)OCO3)[C@@H](C)CN([C@@H](C)CO)C(=O)c2cc(NC(=O)Nc3ccccc3)ccc2O1`, the inhibition is 110% (active).

On to `C[C@@H]1CN([C@H](C)CO)S(=O)(=O)c2ccc(C#Cc3ccncc3)cc2O[C@@H]1CN(C)S(=O)(=O)c1ccc(F)cc1`, for which the inhibition is 70.2%. For `COc1ccccc1-c1ccc2c(c1)O[C@@H](CN(C)C)[C@H](C)CN([C@H](C)CO)S2(=O)=O` the value was 22.8%; for `COc1ccc(S(=O)(=O)N(C)C[C@H]2OCCCC[C@H](C)Oc3ccc(NS(=O)(=O)c4ccc(F)cc4)cc3C(=O)N([C@@H](C)CO)C[C@@H]2C)cc1`, 106% (active); for `Cc1cccc(-c2ccc([C@H]3[C@@H](CO)N4CCCCN(Cc5cncnc5)C[C@H]34)cc2)c1`, 84.9%.

In the case of `C[C@H]1CCCCO[C@H](CN(C)S(=O)(=O)c2ccc(Cl)cc2)[C@@H](C)CN([C@@H](C)CO)C(=O)c2cc(NC(=O)Nc3ccc4c(c3)OCO4)ccc2O1`, the inhibition is 103% (active).

Turning to `Cc1noc(C)c1S(=O)(=O)Nc1ccc2c(c1)C(=O)N([C@@H](C)CO)C[C@H](C)[C@@H](CN(C)C(=O)Nc1cccc3ccccc13)OCCCC[C@H](C)O2`, the inhibition was 99.4% (active). Next, `CC(=O)N(C)C[C@H]1Oc2cc(C#CCN(C)C)ccc2S(=O)(=O)N([C@@H](C)CO)C[C@@H]1C`: 95.7% (active); `CC(=O)N(C)C[C@@H]1[C@@H](c2ccc(-c3ccccc3F)cc2)[C@@H](CO)N1C(C)=O`: 19.8%. As to `C[C@H]1CN([C@@H](C)CO)C(=O)c2ccccc2-c2ccccc2CO[C@@H]1CN(C)S(=O)(=O)c1ccc(C(F)(F)F)cc1`, the inhibition is 99.2% (active). For `CCc1cnc(N2[C@H](C#N)[C@H](c3ccc(C4=CCCC4)cc3)[C@@H]2CO)s1` the value was 106% (active); for `CCCC#Cc1ccc2c(c1)O[C@@H](CN(C)C(=O)c1ccccc1F)[C@H](C)CN([C@H](C)CO)S2(=O)=O`, 105% (active). As to `C[C@@H]1CN([C@@H](C)CO)C(=O)c2cc(NC(=O)Nc3ccc(C(F)(F)F)cc3)ccc2O[C@@H](C)CCCCO[C@H]1CN(C)C(=O)c1ccccc1`, the inhibition is 105% (active).

`C[C@@H]1CN([C@@H](C)CO)C(=O)c2cc(NC(=O)C3CCCCC3)ccc2O[C@@H](C)CCCCO[C@H]1CN(C)Cc1ccncc1`: the inhibition is 97.3% (active). For the compound `CN1c2ccc(-c3ccccc3)cc2[C@@H]2[C@@H](CCN2C(=O)c2ccncc2)[C@@H]1CO`, the inhibition is 100% (active).

For `C[C@H](CO)N1C[C@H](C)[C@@H](CN(C)Cc2ccc(-c3ccccc3)cc2)Oc2ccc(NC(=O)CCC(F)(F)F)cc2CC1=O`, the inhibition was 92.4%. As to `C[C@@H]1CN([C@@H](C)CO)S(=O)(=O)c2ccc(C#CCN(C)C)cc2O[C@H]1CN(C)C(=O)C1CC1`, the inhibition was 110% (active). Regarding `N#C[C@@H]1[C@@H](c2ccc(/C=C/c3ccccc3)cc2)[C@@H](CO)N1C(=O)C1CC1`, the inhibition was 108% (active). Next, `Cc1cccc(-c2ccc([C@@H]3[C@H](CO)N4CCCCN(C(=O)c5ccc6c(c5)OCO6)C[C@@H]34)cc2)c1`: 105% (active); `Cc1ccc(S(=O)(=O)N2C[C@@H](O)COC[C@@H]3O[C@H](CC(=O)NCc4ccc(Cl)c(Cl)c4)CC[C@H]32)cc1`: 103% (active); `C[C@H](CO)N1C[C@H](C)[C@H](CN(C)C(=O)Nc2cccc3ccccc23)Oc2ncc(C#Cc3ccccc3)cc2C1=O`: 99.9% (active). `O=C(C[C@@H]1C[C@@H]2c3cc(NC(=O)c4ccc5c(c4)OCO5)ccc3O[C@@H]2[C@@H](CO)O1)NCc1ccc(Cl)cc1`: the inhibition is 106% (active). With `CC(C)CC#Cc1ccc2c(c1)O[C@H](CN(C)C(=O)C1CC1)[C@@H](C)CN([C@@H](C)CO)S2(=O)=O`, the inhibition is 111% (active). In the case of `C[C@H]1CN([C@@H](C)CO)S(=O)(=O)c2ccc(C#CC3CCCC3)cc2O[C@H]1CN(C)C(=O)Cc1ccncc1`, the inhibition was 110% (active). Regarding `CNC[C@@H]1Oc2cc(C#CCC3CCCC3)ccc2S(=O)(=O)N([C@H](C)CO)C[C@H]1C`, the inhibition was 95% (active). On to `O=C(NCC1CCCCC1)[C@H]1[C@H](CO)[C@H]2Cn3c(cccc3=O)[C@H]2N1C(=O)CC1CC1`, for which the inhibition is 43%. With `C[C@@H]1CN([C@@H](C)CO)C(=O)c2cc(NC(=O)Nc3cccc4ccccc34)ccc2O[C@H]1CN(C)Cc1ccc(Cl)c(Cl)c1`, the inhibition was 97.9% (active). For `CC(C)CC#Cc1ccc2c(c1)O[C@H](CN(C)S(=O)(=O)c1cccc(F)c1)[C@@H](C)CN([C@@H](C)CO)S2(=O)=O` the value was 88.4%. As to `C[C@@H]1CCCCO[C@H](CN(C)C(=O)Nc2cccc3ccccc23)[C@H](C)CN([C@H](C)CO)C(=O)c2cc(NS(=O)(=O)c3cccs3)ccc2O1`, the inhibition was 103% (active). As for `C[C@@H]1CCCCO[C@@H](CN(C)CC2CC2)[C@H](C)CN([C@H](C)CO)C(=O)c2cc(NC(=O)C3CCCCC3)ccc2O1`, the inhibition was 99.2% (active).
